Hits are enriched below; roughly 1.8% of the tested compounds scored in any of these assays.
ERAP1 HTS inh = human ERAP1 aminopeptidase inhibitors, primary screen, biochemical, single point, plate reader; recombinant ERAP1, Leu-AMC fluorescence, 60 min; inhibition, % at 10.7 µM; 340,000 tested, 0.15% active;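 active = mean replicate inhibition of at least 30%, or all replicates individually reaching that 30% level; inactive = mean below 30% and not every replicate reaching it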
PDI turbidity = inhibitors of human PDI, primary screen, biochemical, turbidity, single point, plate reader; Protein disulfide-isomerase (Homo sapiens), P07237; PDI insulin aggregation turbidity, A650, 90 min; inhibition, % at 10 µM; 350,000 tested, 0.052% active;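 active = mean inhibition across replicates of 30% or more, whatever share of single replicates reach that level; inconclusive = mean inhibition below 30% while every single replicate reaches 30%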
AF4-AF9 inh = inhibitors of AF4 peptide binding to AF9, primary screen, biochemical, AlphaScreen, biotin-AF4 peptide, FLAG-AF9, single point | Protein AF-9 (Homo sapiens), P42568 | inhibition, % at 10 µM | 350,000 tested, 0.47% active | AID 651704, 2012;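 active = every replicate reaching a set inhibition limit, whatever the replicate mean, cut at about 25% in these data; inconclusive = mean inhibition reaches that limit but some replicates miss it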
DENV2 CPE = inhibitors of DENV2 cytopathic effect, primary screen, cell-based, plate reader, single concentration; CPE inhibition, % at 9.99 µM; AID 651640, 2012; DENV2-infected cells, cytopathic effect rescue; 350,000 tested, 1.7% active; in the data active = CPE inhibition above about 20%, passing the limit was not always enough; inconclusive = no clear call, values can overlap the other calls; tested in BHK-21 cells
ERp5 inh = inhibitors of ERp5-driven insulin aggregation, primary screen, biochemical, turbidity, absorbance 650 nm, single point | Protein disulfide-isomerase A6 (Homo sapiens), Q15084 | 90 min | inhibition, % at 9.99 µM | 350,000 tested, 0.05% active | AID 651711, 2012;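 active = mean replicate inhibition above about 25%, with every replicate also reaching it, limit read from the data, passing the limit was not always enough; inconclusive = only one of those two criteria met; inactive = neither criterion met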
Target sequence (Q15084 whole entry, looked up): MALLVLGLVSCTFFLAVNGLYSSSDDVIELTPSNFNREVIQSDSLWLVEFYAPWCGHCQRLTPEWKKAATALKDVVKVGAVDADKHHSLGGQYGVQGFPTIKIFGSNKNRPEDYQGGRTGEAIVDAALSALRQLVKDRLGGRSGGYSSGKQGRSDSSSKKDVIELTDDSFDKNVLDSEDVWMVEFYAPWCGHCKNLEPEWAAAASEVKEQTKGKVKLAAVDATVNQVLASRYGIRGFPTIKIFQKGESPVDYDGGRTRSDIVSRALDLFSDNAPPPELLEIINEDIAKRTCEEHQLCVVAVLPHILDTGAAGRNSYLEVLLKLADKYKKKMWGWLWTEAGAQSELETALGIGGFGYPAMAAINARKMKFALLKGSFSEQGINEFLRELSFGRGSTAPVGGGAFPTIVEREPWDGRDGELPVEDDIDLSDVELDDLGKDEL
A number is an active result; n = inactive; u = inconclusive; x = no result shown; ! = a repeat was not active.

SMILES	ERAP1 HTS inh	PDI turbidity	AF4-AF9 inh	DENV2 CPE	ERp5 inh
O=C(NCC[C@@H]1CC[C@H](NC(=O)C2CC2)[C@@H](CO)O1)Nc1ccc(Cl)cc1	n	x	n	n	n
NC(=O)c1ccccc1NC(=O)COC(=O)C1(c2ccccc2)CC1	n	n	n	32	n
CC(C)(C)OC(=O)C(Cc1ccc(OC(C)(C)C)cc1)NC(=O)CNC(=O)OCc1ccccc1 (stereo unspecified)	n	n	n	77	n
O=C([C@@H]1[C@@H](CO)[C@@H]2Cn3c(cccc3=O)[C@H]1N2C(=O)c1ccc(F)cc1)N1CCCCC1	n	x	n	n	n
CC(C)NC(=O)N(C)C[C@H]1OCc2cnnn2CCCC(=O)N([C@@H](C)CO)C[C@@H]1C	n	x	n	45	n
C[C@@H]1CCCCO[C@H](CN(C)C(=O)Nc2ccc(F)cc2)[C@@H](C)CN([C@H](C)CO)C(=O)c2cc(NS(=O)(=O)c3cccs3)ccc2O1	n	x	n	22	n
CC(=O)N1CC(=O)N2[C@H](CO)[C@@H](c3ccc(C#Cc4cccnc4)cc3)[C@@H]2C1	n	x	n	26	n
COc1ccc(NC(=O)CC2C(=O)N(c3ccccc3)C(=O)N2CCc2cccs2)cc1 (stereo unspecified)	n	n	n	n	n
O=C1C=C(O)c2cccc(O)c2C1=O	n	x	n	44	n
CCc1nc2ccc(C(=O)N3CCCC(C(N)=O)C3)cn2c1N(C=O)CC (stereo unspecified)	n	n	n	27	n
COc1cccc(-c2ccc([C@@H]3[C@@H](CO)N4CCCCN(S(=O)(=O)c5cn(C)cn5)C[C@H]34)cc2)c1	n	x	n	73	n
CCc1nc(Nc2ccc(OC)cc2OC)c2oc3ccccc3c2n1	32	n	n	n	n
CCN1[C@@H]2c3ccc(-c4cccc(F)c4)c(=O)n3C[C@@H]2[C@@H](CO)[C@@H]1C(=O)NCCCN(C)C	n	x	n	n	n
CCS(=O)(=O)N1CCCCN2[C@H](CO)[C@H](c3ccc(C#Cc4ccccc4OC)cc3)[C@@H]2C1	n	x	n	n	n
CCOc1cc(N2CCOCC2)c(OCC)cc1NC(=O)CN1CCN(Cc2ccc3c(c2)OCO3)CC1	n	n	n	29	n
Cc1ccc(-c2nnc(-c3cccnc3)o2)cc1	n	n	n	n	n
COc1ccc(NC(=O)c2c(F)cccc2F)cc1S(=O)(=O)Nc1ccc(Br)cc1	n	n	n	49.4	n
COCCCNC(=O)[C@]1(Cc2ccccc2N=[N+]=[N-])N=C(c2ccc(OCCCO)cc2)O[C@@H]1c1ccccc1	n	x	n	u	n
O=C(NCCCN1CCOCC1)C1CCC(=O)N1CCc1ccccc1 (stereo unspecified)	n	n	n	29	n
O=C(C1CCC1)N1C[C@H]2[C@@H](c3ccccc31)[C@H](CO)N2C(=O)c1ccccc1F	n	x	n	n	n
C[C@@H]1CN([C@H](C)CO)C(=O)c2cc(NS(=O)(=O)c3ccc(F)cc3)ccc2O[C@@H]1CN(C)S(=O)(=O)c1ccc(F)cc1	n	x	n	u	n
O=C(NC1CC1)C1=C[C@@H](C2CCCCC2)C[C@@H](OCCCCO)O1	n	n	n	39!	n
C[C@H](CO)N1C[C@H](C)[C@H](CN(C)C(=O)c2ccccc2F)Oc2ncc(C#Cc3ccc(F)cc3)cc2C1=O	n	x	n	n	n
CCO[C@H]1OC(C(=O)NC2CC2)=C[C@@H](C2CCCCC2)[C@@H]1CCCO	n	n	n	23	n
C[C@H](CO)N1C[C@H](C)[C@@H](CN(C)C(=O)Nc2ccc(F)cc2)Oc2ccc(NS(=O)(=O)c3cccs3)cc2C1=O	n	x	n	n	n
SMILES	ERAP1 HTS inh	PDI turbidity	AF4-AF9 inh	DENV2 CPE	ERp5 inh
Cc1cccc(-c2ccc(C3[C@@H]4CN(C(=O)Cc5ccncc5)C[C@H]3N4)cc2)c1 (stereo partly specified)	n	x	n	n	n
Cc1cccc(C(=O)N2CCC(=O)N(C(COCc3ccc(Cl)cc3)Cc3ccccc3)CC2)c1 (stereo unspecified)	n	n	n	n	n
C[C@@H]1CN([C@@H](C)CO)S(=O)(=O)c2ccc(C#CC3CCCC3)cc2O[C@@H]1CN(C)C	n	x	n	n	n
CC(=O)N1C[C@H]2CON(C)[C@H]2C[C@H]1c1cccc(N2CCOCC2)c1	108.3	n	n	n	n
COc1cccc(NC(=O)Nc2ccc3c(c2)C(=O)N(C)[C@H]2CC[C@H](CC(=O)NCCc4ccccc4)O[C@H]2CO3)c1	n	x	n	n	n
CC1(C)CC(=O)C2=C(C1)NC(=O)NC2c1ccccc1Cl (stereo unspecified)	x	n	n	n	n
Cc1ccc(NC(=O)c2nc[nH]c2C(=O)N[C@@H](C)C(=O)OC(C)(C)C)cc1	x	n	n	98	n
Cc1cccc(N(CC(=O)NC(C)(C)C)C(=O)CNC(=O)c2cccs2)c1C	x	n	n	44	n
C[C@@H]1CCCCO[C@H](CN(C)C(=O)Nc2ccc(C(F)(F)F)cc2)[C@H](C)CN([C@@H](C)CO)C(=O)c2cc(NS(=O)(=O)c3cccs3)ccc2O1	n	x	n	37	n
CC1c2ccccc2N(S(=O)(=O)c2ccccc2)C1C (stereo unspecified)	n	n	n	n	n
O=C(NCCN1CCOCC1)C1CCN(c2nc3ccccc3o2)CC1	n	n	40	x	n
Cc1ccc(C(=O)N/C(=C/c2cccs2)C(=O)NCCCn2ccnc2)cc1	n	n	n	30.7	n
CCOC(=O)CC[C@H](NC(=O)Cn1cnc2c(OCc3ccccc3)ncnc21)C(=O)OCC	n	n	n	26.5	n
CN(C)CCN(C(=O)c1ccc(N2C(=O)CCC2=O)cc1)c1nc2cc3c(cc2s1)OCO3	x	n	x	n	n
C[C@@H]1CN([C@H](C)CO)C(=O)c2cccc(NC(=O)Nc3ccc4c(c3)OCO4)c2O[C@H]1CN(C)C(=O)Nc1cccc2ccccc12	n	x	n	n	n
CCS(=O)(=O)N1[C@H](CO)[C@@H](c2ccccc2)C12CN(C(=O)C1CC1)C2	n	x	n	n	n
CC(C)c1cn(CC[C@@H]2CC[C@@H](NC(=O)C3CC3)[C@@H](CO)O2)nn1	n	x	n	n	n
CCCCCCCC1c2c(c(C)c(C)oc2=O)Oc2c(C)c(C)oc(=O)c21	n	n	x	89	n
Cc1ccc(S(=O)(=O)N(C)C[C@@H]2Oc3ccc(NS(=O)(=O)c4ccccc4)cc3CC(=O)N([C@H](C)CO)C[C@@H]2C)cc1	n	x	n	n	n
O=C(C1CCCCC1)N1CC(=O)N2[C@H](CO)[C@@H](c3ccc(C#CCc4ccccc4)cc3)[C@H]2C1	n	x	n	n	n
CCOC(=O)CCCCC(=O)c1[nH]c(=O)[nH]c1CN1CCOCC1	n	n	85	n	n
O=C(O)CCCCCn1c(SCC(=O)c2ccc(O)c(O)c2)nc2ccsc2c1=O	x	31.7	x	x	x

Screening results as filed in PubChem.
